Out of some 370,000 compounds screened, about 2,100 (0.57%) were called active.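 The calls were made as follows: active = inhibition above mean plus 3 SD of compounds lying within the high and low control bounds (cut at about 19% in these data); inactive = the rest.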 Shown is part of a subset that was picked to be rich in actives.
Target: Group 3 secretory phospholipase A2 (Homo sapiens) (UniProt Q9NZ20)
Assay: human group III sPLA2 inhibitors, primary screen, biochemical, QFRET, BODIPY PC-A2 liposome substrate (AID 743126);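 also: 0% = median of test compound wells and 100% = no enzyme DMSO wells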
Settings: QFRET BODIPY PC-A2 liposome hydrolysis, fluorescence; at 12.2 µM; hits give high values

Sequence of Group 3 secretory phospholipase A2 (Homo sapiens) (Q9NZ20 whole entry, looked up): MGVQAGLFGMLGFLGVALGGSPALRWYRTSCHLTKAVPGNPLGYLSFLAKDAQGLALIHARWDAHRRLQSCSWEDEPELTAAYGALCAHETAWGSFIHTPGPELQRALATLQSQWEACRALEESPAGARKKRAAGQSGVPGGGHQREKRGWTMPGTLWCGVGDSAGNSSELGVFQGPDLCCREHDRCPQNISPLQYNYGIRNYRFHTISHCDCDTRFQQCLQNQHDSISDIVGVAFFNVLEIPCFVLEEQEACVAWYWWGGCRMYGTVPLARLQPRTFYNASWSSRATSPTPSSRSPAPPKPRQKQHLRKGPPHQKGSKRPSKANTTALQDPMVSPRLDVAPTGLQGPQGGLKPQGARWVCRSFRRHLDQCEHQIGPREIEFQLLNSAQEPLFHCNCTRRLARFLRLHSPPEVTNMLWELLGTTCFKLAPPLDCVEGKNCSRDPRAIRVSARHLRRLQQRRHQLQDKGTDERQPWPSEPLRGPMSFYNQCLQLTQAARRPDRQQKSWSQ

inhibition, inactive:
Cc1cccc(-n2cnc(C(=O)Nc3cccnc3)c2)n1 8.64%
O=C(Nc1cc(F)cc(F)c1)OC1CCC12CCC(c1ccccc1)CC2 (configuration not stated) -7.77%
Cc1ccc(C(=O)N(Cc2ccccn2)CC2CCCO2)cc1 (configuration not stated) 1.49%
N#Cc1ccccc1NC(=O)COc1c(Br)cc(Br)c2cccnc12 5.73%
O=C(CN1CCN(c2ccc(O)cc2)CC1)Nc1ccc(-c2ccccc2)cc1 2.26%
COC(=O)[C@H](C(C)C)N1CCc2nnn(Cc3ccc(C)cc3)c2-c2ccccc2S1(=O)=O -9.33%
COCC(=O)N[C@@H]1C[C@@H]2O[C@@H](CO)CC[C@@H]2O[C@@H]1CCc1ccc(-c2ccccc2)cc1 -1.64%
COc1ccc(CCNC(=O)CSc2nc3c([nH]2)c(=O)n(C)c(=O)n3C)cc1 5.11%
CCOC(=O)C1(Cc2cccc(OC)c2)CCN(C(C)COC)CC1 (configuration not stated) -1.08%
C=C(C)C#CC(Cc1ccccc1)NCC1CC1 (configuration not stated) 4.73%
Cc1ccc(S(=O)(=O)NCc2nc3ccccc3c(=O)n2N)cc1 2.93%
CCn1c(=O)n2n(c1=O)[C@@]1(C=C3CCCC[C@H]32)N=C(NC(=O)c2ccccc2)N(Cc2ccccc2)[C@H]1Cc1ccccc1 10.8%
COc1ccccc1CCNC(=O)C1CCN(c2nc(C)cc(C)n2)CC1 -0.08%
COc1cccc(CNCCc2c[nH]c3ccccc23)c1OCc1ccccc1F -6.09%
CCN(CC(=O)NCCc1ccccc1)S(=O)(=O)c1ccccc1 0.93%
CCC(=O)OCCCN1C(=O)CCC12CCC(c1ccccc1)CC2 (configuration not stated) -0.68%
Cc1ccc(-n2c(SCC(=O)Nc3ccc(S(=O)(=O)Nc4nccs4)cc3)nnc2-c2cccnc2)cc1 -21.7%
O=C(N/N=C1\CCSC1)c1cc(Cl)ccc1O 13.2%
CC(=O)OCCN1CCCC12CCC(c1ccccc1)CC2 (configuration not stated) 11.1%
CCSc1nnc(SCC(=O)NNC(=O)c2ccccc2F)s1 4.1%
COc1ccc(Cl)cc1C(=O)NNC(=S)NC(=O)/C=C/c1ccco1 2.13%
O=C(COC(=O)c1ccccc1Cl)NC1CCCCCCC1 5.22%
CC(C)N1CCCCC(NC(=O)C(C)(C)C)C1=O (configuration not stated) -4.58%
CCOC(=O)[C@]12CCCC=C1N(Cc1ccc(OC)cc1)C(=O)[C@@H]2CC(=O)NCc1cccs1 -4.75%
C[C@@H](NC(=O)c1ccccc1OCC(=O)Nc1ccc(I)cc1)C(=O)N(C)Cc1ccccc1 -8.83%
O=C(CSc1nnc(-c2cccc(Cl)c2)n1Cc1ccco1)Nc1ccc(OCc2ccccc2)cc1 -12.1%
CCOc1ccc2[nH]c(=O)c(CN(CCCO)C(C)=O)cc2c1 -0.39%
CN(C)C(=S)Nc1ccc(Br)cc1Cl 1.77%
Cc1ccc(C(=O)Nc2nc(N)n(-c3ccccc3)n2)cc1 12.6%
COC(=O)C12C=C3CC(c4ccccc4)=C3C(=O)N1Cc1[nH]c3ccccc3c1C2 (configuration not stated) -7.07%
CCCCNC(=O)C[C@H]1C(=O)N(Cc2ccc(OC)cc2)C2=CCCC[C@@]21C(=O)OCC 12.9%
CCOc1ccc(-n2c(SCC(=O)Nc3cc(C)c(NC(=O)c4ccccc4)cc3OC)nnc2-c2cccs2)cc1 -11.7%
Cc1c(Cl)cccc1NC(=S)NCC(O)c1ccccc1 (configuration not stated) 8.54%
CCOC(=O)C1=C(C)NC2=C(C(=O)CC(C)(C)C2)C1c1ccc2c(c1)OCO2 (configuration not stated) 14.4%
COc1ccnc(C(=O)N2CCC(Oc3cccnc3)CC2)c1 3.64%
Cc1ccc(Cn2cc(COC(=O)N(C)Cc3ccccc3)nn2)cc1 -5.61%
Cc1cc(C)n2ncc(C(=O)Nc3ccc4c(c3)OCCO4)c2n1 0.96%
COC(=O)C1CN(Cc2ccc(F)cc2)CCS(=O)(=O)N1Cc1ccc(Cl)cc1 (configuration not stated) 0.13%
CC(C)(C)c1ccc(C(=O)Nc2cc(Cl)c(Br)cc2C(=O)O)cc1 -12.9%
COC(=O)C[C@@H]1CC[C@@H]2[C@@H](COc3ccc(NC(=O)Nc4ccc(F)c(F)c4)cc3C(=O)N2C)O1 -13.5%
Cc1cccc(NC(=S)NCc2ccc3[nH]c4c(c3c2)CCCC4)c1 -9.81%
Cc1nn(C)cc1C(=O)NNC(=S)Nc1ccc(Cl)cc1 7.95%
O=C(Nc1cccc(Cl)c1)OC1CC2CC1[C@H]1CCCCN1[C@H]2Cc1ccccc1 (some centres not stated) -3.5%
O=C1Nc2ccccc2OC1CC(=O)N1CCCCCCC1 (configuration not stated) 1.64%
Nc1[nH]c(C(=O)c2ccc(Br)cc2)c(-c2ccc3c(c2)OCO3)c1C(=O)NCCc1c[nH]c2ccccc12 -43.9%

inhibition, active:
C/C(=N\NC(=O)CSc1nc2ccccc2c(=O)n1-c1ccccc1C)c1cccs1 25.2%
CC1=CC(C)(C)NC(=S)N1c1ccccc1 20.1%
S=C(NNC(=S)NC1CC2CCC1C2)NC1CC2C=CC1C2 (configuration not stated) 19.5%
Nc1[nH]c(C(=O)c2ccccc2)c(-c2ccc(Br)cc2)c1C(=O)NC1CC1 25.4%
COc1ccc(C(=O)NNC(=S)NC(=O)c2ccccc2)cc1 31.9%
C=CCNc1scc(-c2ccccc2)[n+]1CC=C 20.2%
CCN(CC(=O)NC1CCS(=O)(=O)C1)S(=O)(=O)c1ccccc1 (configuration not stated) 22.4%
Cc1cc(-n2nc(C)cc2C)n2ncc(-c3ccccc3)c2n1 21.3%
O=C(COc1ccc(S(=O)(=O)NCc2ccccc2)cc1)N1CCOCC1 20.9%
O=C(NNc1ccccn1)c1ccc(Cl)nc1 21.1%
Cc1ccc(S(=O)(=O)N2CCOCC2)cc1C(=O)NC(=S)N(Cc1ccccc1)C(C)C 23.9%
C/C(=N\Nc1ccc(Cl)nn1)c1ccccc1O 23.4%
